Screening data as filed in PubChem.
FLuc counter = qHTS profiling assay for firefly luciferase inhibitor/activator using purifed enzyme and Km concentrations of substrates (counterscreen for miR-21 project); Potency, µM (series often up to 57.5 µM), hits mostly inhibitors; AID 588342, 2011; purified FLuc, Km substrates, luminescence inhibition; 6.9% of 360,000 active; further: nearly all actives have a fitted effect of over 55% in size
Target sequence (P08659 whole entry, looked up): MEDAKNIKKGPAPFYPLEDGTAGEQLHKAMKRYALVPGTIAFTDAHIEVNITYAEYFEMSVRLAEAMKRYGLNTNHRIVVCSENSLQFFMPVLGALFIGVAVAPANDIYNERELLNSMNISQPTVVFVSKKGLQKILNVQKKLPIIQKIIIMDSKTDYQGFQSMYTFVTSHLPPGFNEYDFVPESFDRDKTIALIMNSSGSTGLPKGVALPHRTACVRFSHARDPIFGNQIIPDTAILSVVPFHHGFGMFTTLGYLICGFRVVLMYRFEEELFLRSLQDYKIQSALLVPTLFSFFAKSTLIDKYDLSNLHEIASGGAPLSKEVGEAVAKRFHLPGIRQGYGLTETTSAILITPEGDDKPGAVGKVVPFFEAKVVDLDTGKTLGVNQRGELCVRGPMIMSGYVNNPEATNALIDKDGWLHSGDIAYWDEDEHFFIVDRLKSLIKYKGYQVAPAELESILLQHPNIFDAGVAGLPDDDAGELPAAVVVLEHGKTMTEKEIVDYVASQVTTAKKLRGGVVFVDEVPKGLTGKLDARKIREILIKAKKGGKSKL
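Purified P. pyralis luciferase, 10 nM final, with Km-level 10 uM D-luciferin and 10 uM ATP in 50 mM Tris acetate pH 7.5, 10 mM Mg acetate, 0.01% Tween-20, 0.05% BSA; 6-point qHTS titration about 60 µM downward; luminescence read.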
ELG1 genotoxic = qHTS screen for small molecules that induce genotoxicity in human embryonic kidney (HEK293T) cells expressing luciferase-tagged ELG1 | Potency, µM (series often up to 46 µM), actives largely listed as activators | HEK293T ELG1-luciferase reporter, luminescence, 16 h | 1.3% of 330,000 active; further: nearly all actives have a fitted effect of over 60% in size
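Step 1: seed 2,000 HEK293T ELG1-luciferase cells per well. Step 2: add compound or DMSO, incubate 16 hr at 37 °C. Step 3: ONE-Glo, 30 min at room temperature, read luminescence.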
ELG1 DNA repair = qHTS screen for small molecules that inhibit ELG1-dependent DNA repair in human embryonic kidney (HEK293T) cells expressing luciferase-tagged ELG1; HEK293T ELG1-luciferase reporter, luminescence, 16 h; DNA damage induced by 5-fluorouridine; Potency, µM (series often up to 46.1 µM), most hits filed as inhibitors; 2.3% of 330,000 active; further: nearly all actives have a fitted effect of over 55% in size
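In this reporter screen, reduction of luminescence relative to DMSO vehicle indicated activity. Compounds and 5-fluorouridine were added together to 2,000 cells per well, incubated for 16 hr at 37 °C, then developed with ONE-Glo.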
SMN2 splice up = qHTS Assay for Enhancers of SMN2 Splice Variant Expression | HEK293 SMN2-luciferase splicing reporter, luminescence, 30-36 h | Potency, µM (series often up to 46.1 µM), most hits filed as activators | 2.8% of 210,000 active | AID 1458, 2008; further: nearly all actives have a fitted effect of over 55% in size
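HEK293 cells carry an SMN2 minigene-luciferase reporter in which exon 7 inclusion puts luciferase in frame. Cells were seeded at 2000 cells/well, attached for 10-12 hours, then exposed to compounds for 30-36 hours at 37C before ONE-Glo luminescence.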
Rab9 promoter act = qHTS Assay for Rab9 Promoter Activators | Huh7 Rab9 promoter-luciferase reporter, luminescence, 24 h | Potency, µM (top dose mostly 9.22 µM), actives largely listed as activators | 2.8% of 320,000 active; further: nearly all actives have a fitted effect of over 60% in size
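Stable Rab9-luc Huh7, 1500 cells/well, 2 h settle; cmpd in DMSO, 24 h, 37 °C/5% CO2; luciferase reagent 10 min RT; luminescence.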
NPC1 prom act = qHTS Assay for NPC1 Promoter Activators. Potency, µM (doses to about 9.22 µM), most hits filed as activators. 2.4% of 320,000 active. Huh7 NPC1 promoter luciferase reporter, 24 h. AID 485313, 2010; further: nearly all actives have a fitted effect of over 60% in size
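In 1536-well qHTS, Huh7 cells harboring an NPC1 promoter–luciferase construct received compound for 24 h; activation was quantified by luminescence following luciferase reagent addition.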
Hits are given with their value; – = inactive; ? = inconclusive; · = no result shown. Most compounds without a hit are left out; they make up all but 9.2% or so of the library. The call rests on the fitted dose curve; in most records, active means well fitted curve in the direction sought with a large enough effect; inconclusive means small, poorly fitted or top-dose-only effect, or another doubt; inactive means no such curve, though single readings can be large; an effect the other way counts as inactive or inconclusive.

SMILES	FLuc counter	ELG1 genotoxic	ELG1 DNA repair	SMN2 splice up	Rab9 promoter act	NPC1 prom act
Cc1ccc(SC[C@H](c2ccccc2)N2CCN(CC(C)C)CCC2=O)cc1	?	–	?	·	–	–
O=[N+]([O-])c1cccc(/C=N/Nc2nc(NCc3ccccc3)nc(N3CCOCC3)n2)c1O	16.9µM	–	20.6µM	·	–	–
CCc1cc(C(=O)Cc2ccccn2)c(O)cc1O	–	–	?	·	–	–
CCCc1cc(C(=O)N(C2CCCCC2)C2CCCCC2)no1	–	–	–	–	–	–
COc1ccc2c(c1)c1ncn(Cc3ccco3)c(=O)c1n2C	?	–	16.4µM	–	–	–
O=C(O)c1cccc(-c2ccc(/C=c3/sc4nc5ccccc5n4c3=O)o2)c1	9.53µM	–	?	·	–	–
O=C(/C=C/c1ccc(Cl)cc1)N1CCN(Cc2ccccc2)CC1	?	–	–	·	–	–
CCOc1cccc(-c2nc3ccccc3c(=O)o2)c1	5.4µM	·	·	?	·	·
Cc1cc(C)cc(N(C(=O)c2csnn2)C(C(=O)NC2CCCCC2)c2ccccn2)c1 (stereo not drawn)	–	–	–	·	–	–
CCCn1c(-c2ccc(F)cc2)nc2c(NC(C)CCCN(CC)CC)nc(C)nc21 (stereo not drawn)	·	·	·	–	·	·
O=c1[nH]c(S)c(/C=C2\C=Nc3ccccc32)s1	15.1µM	–	–	·	–	–
CCCCC(NC(=O)CCc1c(C)c2cc3c4c(oc3c(C)c2oc1=O)CCCC4)C(=O)O (stereo not drawn)	–	–	–	·	–	–
Cc1ccc2oc(=O)c3cc(C(=O)Nc4cccc(C#N)c4)sc3c2c1	–	·	·	–	·	·
O=S(=O)(Nc1ccc(-c2cn3c(n2)SCC3)cc1)c1cccs1	–	–	–	–	–	–
O=C(Nc1cc(-c2nc3ccccc3o2)ccc1Cl)c1ccc(N2CCCCC2)c([N+](=O)[O-])c1	?	·	·	–	·	·
CC(C)CN1C(=O)c2ccc(C(=O)Nc3ccc(OCC(=O)O)cc3)cc2C1=O	6.75µM	–	–	·	–	–
C/C(=N\NC(=O)c1cc(C)oc1C)c1ccc2ccccc2c1	–	–	–	·	–	–
O=[N+]([O-])c1ccc(N2CCN(C(=S)Nc3ccc(F)cc3F)CC2)cc1	–	–	?	–	–	–
CCOc1ccc(-c2nnc(SCC(=O)N3CCOCC3)o2)cc1	11µM	?	?	?	2.2µM	?
COc1ccc(CNC(=O)C2CCC(CNS(=O)(=O)c3cccs3)CC2)cc1 (stereo not drawn)	–	–	?	–	–	–
Cc1oc(/N=C/c2ccc(O)cc2O)c(C#N)c1C	17µM	–	–	–	–	–
Nc1nn(-c2ccccc2)c(N)c1N=Nc1ccccc1	3µM	15µM	?	8.9µM	?	?
O=C(CCCOc1ccccc1)N1CCN(c2ccccn2)CC1	6.7µM	2.1µM	?	14µM	0.89µM	1.3µM
CN=Cc1sc2ccccc2c1O	–	–	?	–	–	–
O=C(CN1CCOCC1)Nc1ccc(-c2nc3ccccc3[nH]2)cc1	13µM	?	?	–	?	?
SMILES	FLuc counter	ELG1 genotoxic	ELG1 DNA repair	SMN2 splice up	Rab9 promoter act	NPC1 prom act
O=C(O)CCC(=O)Nc1ccccc1C(=O)NCCc1ccccc1	19µM	?	?	?	?	?
O=C(O)CSc1cc(NS(=O)(=O)c2ccc(Cl)cc2)c2ccccc2c1O	?	–	?	·	–	–
COc1ccccc1C(=O)NNC(=O)c1cccc([N+](=O)[O-])c1	19µM	?	?	?	?	–
Cc1cc(O)c(C(=O)/C=C/c2ccccc2O)c(=O)o1	–	–	–	·	–	–
CCC(C(=O)N1CCN(S(=O)(=O)c2ccc(F)cc2)CC1)c1ccccc1 (stereo not drawn)	–	–	?	·	–	–
Cc1nn2cc(-c3ccc(-c4ccccc4)cc3)nc2s1	0.54µM	0.82µM	?	?	?	0.63µM
CCc1ccc(N2Cc3ccccc3C2)cc1	6µM	?	?	·	3.5µM	2.8µM
Cc1cc(C(=O)COC(=O)c2ccc[nH]c2=O)c(C)n1C1CC1	4.8µM	?	?	?	3.5µM	?
CCOC(=O)c1sc(NC(=O)CC(C)c2ccccc2)nc1C (stereo not drawn)	–	–	?	·	–	–
CC(C)Oc1ccc(CSc2ncn[nH]2)cc1	15.1µM	–	?	·	?	–
